PubChem BioAssay (NCATS)
Inconclusive results are not listed. Entries that show only a call come without a potency. The source made the active and inactive calls. The call rests on the fitted dose curve; in most records, active means well fitted inhibition curve with a large enough effect; inconclusive means small, poorly fitted or top-dose-only effect; inactive means no such curve, though single readings can be large or run the other way.

Key:
[1] = test system: Zika virus NS2B-NS3 protease (unlinked complex); test: Primary screen GU Rhodamine qHTS for Zika virus inhibitors: Unlinked NS2B-NS3 protease assay (AID 1347159); further: nearly all actives have a fitted effect of over 60% in size
How it was run: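 Enzyme 25 nM in Tris-HCl pH 8.0 + 0.01% Tween 20; compounds up to 114 microM, 15 min RT dark; + Rhod110 substrate 1.5 microM; read t0 and 15 min; delta fluorescence → % inhibition → 4-parameter Hill fit.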

[2] = test system: Zika virus NS2B-NS3 protease (linked construct); test: Primary screen NINDS Rhodamine qHTS for Zika virus inhibitors (AID 1347160); further: nearly all actives have a fitted effect of over 55% in size
How it was run: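 Enzyme (25 nM, linked NS2B-NS3) was preincubated 15 min with compound in 10 mM Tris-HCl pH 8.0, 0.01% Tween 20. Rhodamine110 substrate (1.5 microM) was then added and fluorescence read at start and after 15 min.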
Potency means the concentration at half of the fitted maximal effect.

Row | SMILES | Potency [1] | Potency [2]
1 | Cc1[nH]c2ccc(F)cc2c1-c1nc2c3cccnc3c3ncccc3c2[nH]1 | inactive | inactive
2 | CC(=O)NCc1cccc(OC[C@@H](O)CNCCc2ccc(NS(=O)(=O)c3ccccc3)cc2)c1 | inactive | inactive
3 | CC(=O)c1c(C)cc2cccc(O)c2c1O[C@@H]1O[C@H](CO)[C@@H](O)[C@H](O)[C@H]1O | inactive | inactive
4 | CO[C@@H]1CC(OC2CCC3(C)C(CCC45CCC(C6=CC(=O)OC6)C(C)(CCC43)C5=O)C2)O[C@H](C)[C@@H]1O[C@@H]1O[C@H](CO[C@@H]2O[C@H](CO)[C@@H](O)[C@H](O)[C@H]2O)[C@@H](O)[C@H](O)[C@H]1O (some centres not stated) | inactive | inactive
5 | C[C@@H]1C[C@H]2O[C@@]3(O[C@@H]2C(C)(C)O)C(O)[C@@]2(C)C4CCC5C(C)(C)[C@@H](O[C@H]6OC[C@H](O)[C@@H](O)[C@@H]6O)CC[C@@]56C[C@@]46CC[C@]2(C)C13 (some centres not stated) | inactive | inactive
6 | OC(c1ccc(-c2ccc(CN3CCN(Cc4ccncc4)CC3)cc2)c(F)c1)(C(F)(F)F)C(F)(F)F | inactive | inactive
7 | O=S(=O)(Nc1ccccc1N1CCCCC1)c1ccc(Cl)s1 | inactive | inactive
8 | COc1cc2c(cc1OC)CN(C(=O)/C=C/c1c(-c3ccccc3)n(C)c3ncccc13)CC2 | inactive | inactive
9 | CC(C)NC(=O)N1CC[C@H](N=C2Nc3cc(F)ccc3N(CC(F)F)c3ccc(Cl)cc32)C1 | inactive | inactive
10 | O=c1cc(N2CCN(c3cccc(C(F)(F)F)c3)CC2)[nH]c(=O)n1C1CCCCC1 | inactive | inactive
11 | COc1ccccc1OCCN1CC(COc2cccc3[nH]c4ccccc4c23)OCC1=O (configuration not stated) | inactive | inactive
12 | CC(C)C[C@@H]1NC(=O)[C@@H]2C[C@@]34C[C@@H]5[C@@]6(C)CCCC(C)(C)C6CC[C@@]5(C)N(c5ccccc53)[C@H]4N2C1=O (some centres not stated) | inactive | inactive
13 | CCN(CC)CCCCCCNc1cc(OC)cc2c(C)ccnc12 | inactive | inactive
14 | Cc1[nH]c(/C=C2\C(=O)Nc3cc(-c4ccccc4)ccc32)c(C)c1CCC(=O)O | 1780 nM (active) | 2240 nM (active)
15 | CN(c1ccc(NC(=O)Nc2ccccc2)cc1)S(=O)(=O)c1cnn(-c2ccc(F)cc2)c1 | inactive | inactive
16 | CC(=O)OC1C(=O)C2C3OCC4=C3[C@@](C)(CC[C@@H]4O)CC[C@]2(C)[C@H]1C(C)C (some centres not stated) | inactive | inactive

Row | SMILES | Potency [1] | Potency [2]
17 | Nc1nc(Nc2ccc3c(c2)CCC(N2CCCC2)CC3)nn1-c1cc2c(nn1)-c1ccccc1CCC2 (configuration not stated) | 50100 nM (active) | inactive
18 | C=C1CC[C@@H]2[C@](C)(CO)[C@H](O)CC[C@@]2(C)[C@@H]1CC(O)C1=CCOC1=O (some centres not stated) | inactive | inactive
19 | O=C(CN1C2=NCCN2c2ccccc21)c1ccc(-c2ccccc2)cc1 | inactive | inactive
20 | C[C@@]12C(=O)N(c3ccc(C(=O)Nc4cccc5cccnc45)cc3)C(=O)[C@@H]1[C@@H]1C=C[C@H]2C1 | inactive | inactive
21 | CCc1cnc(N2CCC(c3nc(COc4ccc(-n5cnnn5)cc4)cs3)CC2)nc1 | inactive | inactive
22 | CC(C)CCNc1ncccc1C(=O)N1CCN(Cc2ccccc2)CC1 | inactive | inactive
23 | Fc1ccc(N2CCN(CCC3OCCc4ccccc43)CC2)cc1 (configuration not stated) | inactive | inactive
24 | C=C1CCC2C(C)(C(=O)O)CCCC2(C)C1CCC1=CCOC1=O (configuration not stated) | inactive | inactive
25 | C/C(=C\CO[C@@H]1O[C@H](CO[C@H]2OC[C@](O)(CO)[C@H]2O)[C@@H](O)[C@H](O)[C@H]1O)C(C)(C)O | inactive | inactive
26 | C=C1C(=O)OC2CC(C)=C(C(C)CCCOC(C)=O)C(OC(=O)CC(C)CC)C12 (configuration not stated) | inactive | inactive
27 | CCCn1ncc(CN2CCCC(C(=O)c3cccc(OC(C)C)c3)C2)c1C (configuration not stated) | inactive | inactive
28 | COC1C=C(C)C(O)(CO)C2(C)CCCC(C)(C)C12 (configuration not stated) | inactive | inactive
29 | CCCCC1CCC(c2nc(-c3ccncc3)no2)CC1 (configuration not stated) | inactive | inactive
30 | C[C@H](Oc1cc(-c2cnn(C3CCNCC3)c2)cnc1N)c1c(Cl)ccc(F)c1Cl | inactive | inactive
31 | CC1(C)CC[C@]23CO[C@@]4(CCC5[C@@]6(C)CC[C@H](O[C@@H]7OC[C@H](O[C@@H]8O[C@H](CO)[C@@H](O)[C@H](O)[C@H]8O[C@@H]8OC[C@@H](O)[C@H](O)[C@H]8O)[C@H](O)[C@H]7O)[C@@](C)(CO)C6CC[C@@]5(C)[C@]4(C)CC2=O)[C@@H]3C1 (some centres not stated) | inactive | inactive
